From PubChem BioAssay (NCATS)
Unmarked numbers belong to inactive results. Calls come from the whole dose curve; as a rule, active = well fitted activation curve with a large enough effect; inconclusive = small, poorly fitted or top-dose-only effect; inactive = flat fitted curve, though single readings scatter.

Test: Cellular Toxicity (caspase-3) N2a (AID 665);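 note: compound exposure lasted 16 h at 37 °C before readout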
Conditions: N2a cells, luminescence, normalized: DMSO 0%, 10 µM staurosporine 100%; series mostly up to 92.2 µM; caspase-3 activation: at the top concentration
From the text: NIH Chemical Genomics Center [NCGC]
NIH Molecular Libraries Screening Centers Network [MLSCN]
National Institutes of Environmental Health Sciences [NIEHS]
National Toxicology Program [NTP]
We have developed a 1536-well cell-based assay for quantitative high throughput screening (qHTS) against a number of cell lines to determine in vitro caspase 3/7 activity of small molecules. This particular assay uses the N2a cell line which is derived from mouse neuroblastoma.
NCGC Assay Protocol Summary:
The Caspase-Glo 3/7 assay (Promega) is a homogeneous method to measure caspase-3 and caspase-7 activities in cultured cells. The quantitation of caspase 3/7 activity is based on the cleavage of a peptide-aminoluciferin substrate. After caspase cleaves the substrate the free aminoluciferin is liberated and serves as the substrate of luciferase, which generates the light. The luminescent signal is proportional to the amount of caspase 3/7 activity present.
Using the Caspase-Glo 3/7 assay, the amount of caspase 3/7 activity was measured in the N2a cells with complete culture medium following compound treatment for 16 hours. The assay was performed in opaque white 1536-well plates. In the screen, staurosporine and doxorubicin were used as positive controls. Library compounds were measured for their ability to cause the activation of caspase 3/7 in the cell line, as reflected by an increase in luminescence signal, in a concentration-dependent manner. Data were normalized to the controls for basal activity (DMSO only) and 100% stimulation (10 uM staurosporine). AC50 values were determined from concentration-response data modeled with the standard Hill equation.
qHTS protocol for caspase 3/7 assay in mouse N2a cell line
[Step] [Parameter] [Value] [Description]
1. Reagent; 5 uL; 1500 mouse N2a cells/well
2. Time; 5 hr; 37 °C incubation
4. Controls; 23 nL; doxorubicin 7 pM to 100 uM & staurosporine 1.4 pM to 20 uM
5. Time; 16 hr; 37 °C incubation
6. Reagent; 5 uL; Caspase-Glo 3/7 reagent
7. Time; 1 hr; Room Temperature
8. Detection; Luminescence; Viewlux plate reader
Keywords: caspase 3/7, apoptosis, mouse N2a cell line, luminescence, NTPHTS, NTPHTS_NCGC, NIEHS, EPA, DSSTox, MLSMR, MLSCN, NIH Roadmap, qHTS, NCGC

| Structure (SMILES) | caspase-3 activation [%] |
| --- | --- |
| CC(=O)OCCC(C)C | 1.02 |
| CCc1ccccc1 | 1.11 |
| O=Cc1c(Cl)cccc1Cl | -1.58 |
| CCNc1cc(O)ccc1C | -1.48 |
| C[C@@H]1CC2(OC[C@]3(C)O[C@H]23)O[C@H]2C[C@@]3(C)[C@@H]4CC[C@H]5C(C)(C)C(O[C@@H]6OC[C@@H](O)[C@H](O)[C@H]6O)CC[C@@]56C[C@@]46CC[C@]3(C)[C@@H]12 (stereo not given in full) | 4.51 |
| CSc1ccc(C=O)cc1 | -2.79 |
| O=C(O)CNC(=O)c1ccc([N+](=O)[O-])cc1 | -2.29 |
| Nc1ccc(F)cc1F | 1.82 |
| CCC(C)O (stereo not given) | -0.268 |
| CC(=O)Nc1ccc(C)cc1 | -5 |
| C/C(C=O)=C/c1ccccc1 | -0.765 |
| CCCCCCC=O | -0.231 |
| CCN(Cc1ccccc1)c1ccccc1 | -1.06 |
| c1ccsc1 | -2.47 |
| CCCC(Cl)CCCC(Cl)CCC(Cl)CCC(Cl)CCC(Cl)CCCC(Cl)CCC (stereo not given) | -4.47 |
| Cc1ccc(C)c([N+](=O)[O-])c1 | 5.73 |
| Cc1ccc(C(=O)O)cc1 | 4.22 |
| Nc1ccc(Cl)cc1[N+](=O)[O-] | 0.916 |
| c1ccc2[nH]cnc2c1 | 2.35 |
| CCCCC(CC)CO (stereo not given) | -2.75 |

| Structure (SMILES) | caspase-3 activation [%] |
| --- | --- |
| CC(C)=C1CCC(C)CC1=O (stereo not given) | 0.973 |
| CC(C)(c1cc(Br)c(OCC(Br)CBr)c(Br)c1)c1cc(Br)c(OCC(Br)CBr)c(Br)c1 (stereo not given) | -0.861 |
| CC=O | -1.58 |
| CC(=O)Nc1ccccc1C | -0.087 |
| CCCCCO | -2.59 |
| O=Cc1ccccc1Cl | 2.89 |
| Cc1nc2ccc(Cl)cc2[nH]1 | -8.05 |
| Cc1ccccc1Br | -1.24 |
| O=C(Cl)c1c(Cl)cccc1Cl | -2.5 |
| CC(=O)Nc1ccc(N)cc1 | 1.97 |
| Nc1c(Cl)cc(Cl)cc1Cl | 0.912 |
| Cc1ccccc1C(N)=O | -2.14 |
| CCOC(=O)OCC | -2.27 |
| CC1CCCO1 (stereo not given) | -5.69 |
| CC(C)(C)OC=O | -2.19 |
| COC(=O)CCC(=O)OC | -1.55 |
| CCOc1ccccc1N | 1.26 |
| CC=C(Cl)Cl | -4.27 |
| ON=C1CCCCC1 | 3.44 |
| CC(=O)OCc1ccco1 | -2.29 |
